IL1B secr inh: qHTS for Inhibitors of Inflammasome Signaling: IL-1-beta AlphaLISA Primary Screen; THP-1 LPS/ATP IL-1B secretion, AlphaLISA, 16 h; active compounds read low; activity change, % at 57.5 µM; hit rate 4.7% among 360,000; AID 743279, 2014; in the data active = activity change below about -50%; inconclusive = mostly about -30% to -49%; note: % is set by controls: 0 for no effect and ±100 for the full control effect
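THP-1 cells pretreated 1 hr with compounds (up to 57.5 uM final), then stimulated with LPS (250 ng/mL final) plus ATP (1.25 mM final); secreted IL-1B measured by AlphaLISA after 16 hr, decreased signal indicating inhibition.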
TDP1 block: qHTS Assay for Inhibitors of Tyrosyl-DNA Phosphodiesterase (TDP1); Tyrosyl-DNA phosphodiesterase 1 (Homo sapiens), Q9NUW8; Potency, µM (top dose mostly 130 µM), without a hit: top-dose activity change, negative = inhibition, usual class: inhibitors; recombinant TDP1, AlphaScreen DNA substrate cleavage; hit rate 0.28% among 350,000; note: potency is the fitted concentration of half-maximal effect; % is set by controls: 0 for no effect and ±100 for the full control effect; nearly all actives have a fitted effect of over 40% in size
Target sequence (Q9NUW8 whole entry, looked up): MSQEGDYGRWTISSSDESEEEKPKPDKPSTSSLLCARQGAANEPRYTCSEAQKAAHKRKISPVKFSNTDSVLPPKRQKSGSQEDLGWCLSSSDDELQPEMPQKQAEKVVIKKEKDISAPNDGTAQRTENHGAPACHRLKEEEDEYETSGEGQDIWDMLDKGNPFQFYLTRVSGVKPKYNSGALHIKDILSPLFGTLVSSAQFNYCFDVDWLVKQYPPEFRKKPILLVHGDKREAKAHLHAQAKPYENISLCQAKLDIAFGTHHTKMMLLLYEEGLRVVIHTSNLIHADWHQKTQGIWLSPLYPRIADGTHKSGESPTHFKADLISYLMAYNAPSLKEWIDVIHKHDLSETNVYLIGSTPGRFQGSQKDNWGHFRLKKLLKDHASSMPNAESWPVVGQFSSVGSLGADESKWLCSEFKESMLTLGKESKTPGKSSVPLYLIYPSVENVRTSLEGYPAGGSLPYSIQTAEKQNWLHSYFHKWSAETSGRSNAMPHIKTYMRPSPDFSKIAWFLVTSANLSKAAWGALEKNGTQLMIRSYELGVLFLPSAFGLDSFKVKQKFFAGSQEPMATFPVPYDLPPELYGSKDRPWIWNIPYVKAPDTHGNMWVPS
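Compounds were preincubated with Tdp1 (1 nM final) for 15 min at room temperature before substrate (15 nM final) started a 5 min reaction; beads (10 ug/ml final) were then added for 10 min before AlphaScreen detection.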
HepG2 viability: qHTS for Inhibitors of TGF-b: Cytotox Counterscreen; HepG2 CAGA-GFP viability, ATP luminescence, 18 h; hit rate 0.76% among 410,000; Potency, µM (titrated, usually from 46.1 µM), inactives show at the highest dose activity change, negative = cytotoxicity, usual class: cytotoxic; note: potency is the fitted concentration of half-maximal effect
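HepG2 CAGA-GFP cells (1000/well, DMEM with 1% FBS) received compound, then TGF-beta at 500 pg/mL final, and were incubated 18 hours at 37 degrees C. Viability was read by CellTiter-Glo luminescence. Media-only wells were set as complete cell-killing and DMSO as no toxicity.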
TGFb inhibitor: qHTS for Inhibitors of TGF-b | HepG2 CAGA-GFP TGF-b/SMAD3 reporter, GFP fluorescence, 18 h; TGF-beta stimulated, 500 pg/mL final | Potency, µM (titrated, usually from 46.1 µM), for the others: at the highest dose activity, negative = inhibition, most hits filed as inhibitors | hit rate 1.2% among 410,000; note: potency is the fitted concentration of half-maximal effect; % is set by controls: 0 for no effect and ±100 for the full control effect; nearly all actives have a fitted effect of over 65% in size
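Cell-based qHTS in HEPG2 carrying a CAGA-GFP Smad reporter; compounds added before 500 pg/mL final TGF-beta, 18 h incubation at 37 degrees C, GFP fluorescence quantified per cell by imaging cytometry.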
TDP1 cell noCPT: qHTS for Inhibitors of human tyrosyl-DNA phosphodiesterase 1 (TDP1): qHTS in cells in absence of CPT; Potency, µM (top dose mostly 46.2 µM), for inactives: at the top dose activity change, negative = growth inhibition, actives largely listed as inhibitors; AID 686978, 2013; hit rate 15% among 420,000; DT40 Tdp1-/- hTDP1 cells, no CPT, ATP luminescence, 48 h; note: potency is the fitted concentration of half-maximal effect; % is set by controls: 0 for no effect and ±100 for the full control effect; nearly all actives have a fitted effect of over 55% in size
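DT40 Tdp1-/-;hTDP1 cells, no CPT (DMSO vehicle only), 400 cells/well; compounds pin-transferred; ≥48 hr, 37 °C; CellTiter-Glo 30 min RT dark, luminescence read.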
DT40 TDP1 CPT: qHTS for Inhibitors of human tyrosyl-DNA phosphodiesterase 1 (TDP1): qHTS in cells in presence of CPT | chicken DT40 Tdp1-/-;hTDP1 cells + 20 nM CPT, ATP luminescence, 48 h | Potency, µM (top dose mostly 46.2 µM), inactives show at the highest dose activity change, negative = growth inhibition, most hits filed as inhibitors | hit rate 12% among 420,000 | AID 686979, 2013; note: potency is the fitted concentration of half-maximal effect; % is set by controls: 0 for no effect and ±100 for the full control effect; nearly all actives have a fitted effect of over 55% in size
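Chicken DT40 Tdp1-/- cells stably complemented with human TDP1 were seeded at 400 cells/well in medium containing 20 nM camptothecin, exposed to pin-transferred compounds, and grown at 37 °C for at least 48 hr. Viability was read as ATP luminescence.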
Numbers without * were called inactive; ? = inconclusive; nt = no result given; ! = a repeat was not active. Compounds with a hit are over-represented: about 19% of the library has one in this group of screens. Unless noted, calls come from the whole dose curve; as a rule, active = well fitted curve in the direction sought with a large enough effect; inconclusive = small, poorly fitted or top-dose-only effect, or another doubt; inactive = no such curve, though single readings can be large; an effect the other way counts as inactive or inconclusive.

SMILES	IL1B secr inh	TDP1 block	HepG2 viability	TGFb inhibitor	TDP1 cell noCPT	DT40 TDP1 CPT
Cc1cccc(/C=N\NC(=O)c2ccc(Cl)cc2)c1O	118	6%	-43%	-21%	?	4.6µM*
C=CCC1(CC=C)CCCN1C(=O)C1CCC(=O)N(CCc2ccc(OC)cc2)C1 (stereo not drawn)	-4	2%	-10%	?	10µM*	12µM*
Cc1ccc(NC(=O)C2CCCN2S(=O)(=O)c2ccc3nc(-c4ccccc4)[nH]c3c2)cc1C (stereo not drawn)	nt	5%	-25%	?	23µM*	?
Cc1ccc(S(=O)(=O)Nc2cccc3c2O[C@H](CN(C)C(=O)Nc2cccc4ccccc24)[C@H](C)CN([C@H](C)CO)C3=O)cc1	?	2%	-86%	?	21µM*	21µM*
COc1ccccc1CNC(=O)CCn1c(=O)c2ccccc2n(CC(=O)Nc2cc(Cl)ccc2C)c1=O	nt	3%	5%	2%	?	-28%
O=C(C[n+]1cccc(Br)c1)c1ccc2ccccc2c1	nt	nt	-2%	-16%	-99%	-107%
CCCN1CCN(CCCNC(=O)c2cc3c(s2)-c2c(C)cccc2OC3)CC1	-14	3%	11µM*!	?	26µM*	23µM*
Cc1ccc(C(=O)c2ccccc2C(=O)OCC(=O)NCCc2ccccc2)cc1	-75*	2%	1%	-13%	?	?
O=C(NCc1ccccc1Cl)c1ccc2c(c1)NC(=O)C(CS(=O)(=O)Cc1ccc(F)cc1Cl)N2 (stereo not drawn)	nt	13%	-47%	?	-11%	-26%
O=C(NCC1CCCO1)c1ccc([N+](=O)[O-])s1 (stereo not drawn)	-15	nt	-9%	-19%	26µM*	13µM*
CN(C)CCCN(C(=O)c1ccc2c(c1)CCCC2)c1nc2ccc(Cl)cc2s1	-123*	4%	-98%	?	15µM*	15µM*
COc1cc(C(=O)NCCNc2nc3cc(C)ccc3cc2C#N)cc(OC)c1OC	11	2%	-11%	-2%	16µM*	?
O=C(CSc1nc2ccccc2c(=O)n1CCCO)NCc1ccccc1	2	4%	-6%	0%	-8%	0%
COc1cc(CNc2ccccc2SC)cc(OC)c1OC	-2	9%	-18%	-25%	21µM*	21µM*
O=C(N/N=C/c1ccc[nH]1)c1ccccc1OCc1ccccc1Cl	-90*	6%	0%	-27%	?	?
COc1cccc(CNC(=O)COCc2cc(-c3ccc4c(c3)OCO4)on2)c1	nt	2%	-15%	?	?	?
N#CC(Sc1ccccn1)c1ccc(Cl)cc1 (stereo not drawn)	-100*	-1%	0%	-6%	?	?
O=[N+]([O-])c1cccc(-c2ccc(/C=N/Nc3nc(N4CCCCC4)nc(N4CCCCC4)n3)o2)c1	-14	9%	-40%	5%	?	?
Cc1ccc(-n2cc(-c3ccccc3)c3c(NC4CCCC4)ncnc32)cc1	nt	3%	-27%	?	23µM*	?
O=C(Nc1nccs1)c1ccc(CSc2nnnn2-c2ccccc2)cc1	?	-4%	-25%	-5%	-59%	13µM*
COc1ccc(C2CC(c3ccccc3)=NN2c2ccc(N)cc2)cc1 (stereo not drawn)	?	5%	-19%	-9%	21µM*	?
COc1ccc(/C=N/NC(=O)c2cc(-c3cccn3C)n[nH]2)cc1OC	?	5%	-49%	-20%	18µM*	?
CCN(CC)C1=NS(=O)(=O)c2cc([N+](=O)[O-])ccc21	5	0%	7%	13%	23µM*	18µM*
COc1cc(F)cc(C2=CC(=O)C[C@H](c3ccc(F)cc3)C2)c1	?	-2%	-7%	-26%	?	?
